# Reference: PubChem BioAssay (NCI)
# This is part of a sample that, as a whole, favours compounds with a hit. Of some 79,000 tested, about 15% had one in any assay. Calls of active or inactive are those of the source. Cut-off read from the data, not from the text of the source: active = growth inhibition above about 70%; inactive = the rest.
# Assay: NCI Yeast Anticancer Drug Screen. Data for the mec2-1 strain (AID 157)
# Conditions: S. cerevisiae mec2-1 strain, at 50.0 µM, hits give high values
# In short: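 Mutant yeast (mec2-1) grown with compound; growth inhibition relative to vehicle control reported.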
row,Structure (SMILES),growth inhibition
1,O=C(NCCNc1ccccc1)C12CC3CC(CC(C3)C1)C2,1.35% (inactive)
2,COc1ccc2c(c1)OCCN(C)OC2c1ccccc1 (configuration not stated),-4.6% (inactive)
3,CN=C(NN)NS(=O)(=O)c1cc(C)c(Cl)cc1S,-22.8% (inactive)
4,COC(=O)[C@H](Cc1ccc(OC(C)(C)C)cc1)N[C@H](C)C(=O)N[C@@H](Cc1ccccc1)C(=O)OCc1ccccc1,35.1% (inactive)
5,O=C(O)c1ccccc1C(=O)Cc1ccccc1,-19% (inactive)
6,Oc1ccc2cccc(O)c2c1,-33.6% (inactive)
7,O=C(Cc1ccccc1)c1ccc(N2CCOCC2)cc1,-19.2% (inactive)
8,NCC(=O)Nc1ccc(Cl)cc1C(=O)c1ccc[nH]1,-16% (inactive)
9,CS(=O)(=O)C(CCC(=O)C(c1ccccc1)c1ccccc1)C(=O)c1ccccc1 (configuration not stated),-11% (inactive)
10,COC(=O)C1CC(=O)CCC1c1ccccc1 (configuration not stated),-7.25% (inactive)
11,CCCCCCCCCCCCCCCCc1ccc(CCCC(=O)O)cc1,-16.2% (inactive)
12,c1ccc2c(CN3CCN(Cc4c[nH]c5ccccc45)CC3)c[nH]c2c1,-8.75% (inactive)
13,Cc1cc(=O)n(Cc2ccco2)c(=S)[nH]1,-25.4% (inactive)
14,CC(=O)Oc1ccc(OC(C)=O)c(C(=O)O)c1,-2.65% (inactive)
15,O=C(O)CS/C(=N\S(=O)(=O)c1ccccc1)Nc1cccc(Cl)c1,-24.9% (inactive)
16,O=C(NCc1ccccn1)c1ccccc1,15.8% (inactive)
17,CCC(Cc1cnc2nc(N)nc(N)c2n1)c1ccc(C(=O)NC(CCC(=O)O)C(=O)O)cc1 (configuration not stated),18.9% (inactive)
